Read-out in test [1]: Transforming growth factor beta 1 (TGFb1), TGFB1 (gene 7040)
The experiment in a line: BSK_KF3CT_TGFb1: BioMAP Diversity Plus: KF3CT Assay for Transforming growth factor beta 1 (TGFb1) Biomarker Activity (AID 2283072). The following applies: primary human keratinocytes with fibroblasts; actives raise or lower the signal. An outline of the steps: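 Read-out: ELISA for TGF-b1 in keratinocyte/foreskin fibroblast human skin co-culture, 24 h after dosing; bidirectional curve fit vs DMSO baseline; gain or loss of signal scored.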

Read-out in test [2]: C-C motif chemokine 2 (Homo sapiens) (UniProt P13500)
The experiment in a line: BSK_KF3CT_MCP1: BioMAP Diversity Plus: KF3CT Assay for Monocyte Chemoattractant Protein 1 (MCP1/CCL2) Biomarker Activity (AID 2283073). Particulars: primary human keratinocytes with fibroblasts; actives raise or lower the signal. The procedure, abridged:
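Keratinocytes and foreskin fibroblasts were co-cultured, dosed with chemical, and sampled 24 h later. MCP-1 was quantified by ELISA, and the endpoint was analyzed with bidirectional fitting using DMSO as negative control.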

Read-out in test [3]: Matrix Metallopeptidase 9 (MMP9), MMP9 (gene 4318)
Kind of test: BSK_KF3CT_MMP9: BioMAP Diversity Plus: KF3CT Assay for Matrix Metallopeptidase 9 (MMP9) Biomarker Activity (AID 2283074). Particulars: primary human keratinocytes with fibroblasts; actives raise or lower the signal. The procedure, abridged: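 MMP-9 quantified by ELISA after 24 h chemical treatment of primary human skin keratinocyte/fibroblast co-cultures; gain or loss fitted against DMSO, with parallel SRB staining (0.1% SRB, 560 nm) for overt cytotoxicity.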

Read-out in test [4]: urokinase plasminogen activator (uPA), PLAU (gene 5328)
Kind of test: BSK_KF3CT_uPA: BioMAP Diversity Plus: KF3CT Assay for urokinase plasminogen activator (uPA) Biomarker Activity (AID 2283075). Particulars: primary human keratinocytes with fibroblasts; actives raise or lower the signal. The procedure, abridged:
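ELISA read-out of uPA 24 h after dosing human skin keratinocytes co-cultured with foreskin fibroblasts. Signal change fitted both ways relative to DMSO; sulforhodamine B on parallel cultures marks overt cytotoxicity.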

Read-out in test [5]: CD40, CD40 (gene 958)
Kind of test: BSK_LPS_CD40: BioMAP Diversity Plus: LPS Assay for CD40 Biomarker Activity (AID 2283076). Particulars: primary human HUVEC with PBMC; actives raise or lower the signal. An outline of the steps:
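CD40 signal, measured by ELISA, is fitted in both directions relative to DMSO vehicle. The system is an LPS-driven human vascular primary co-culture of endothelial cells and PBMC, sampled 24 h after compound addition.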

Read-out in test [6]: E-selectin (Homo sapiens) (UniProt P16581)
The experiment in a line: BSK_LPS_Eselectin: BioMAP Diversity Plus: LPS Assay for Eselectin Biomarker Activity (AID 2283077). Particulars: primary human HUVEC with PBMC; actives raise or lower the signal. An outline of the steps:
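Signal of E-selectin, detected by ELISA, served as the endpoint; cells were umbilical vein endothelium with PBMC, read 24 h after treatment. DMSO defined baseline, and both increases and decreases were fitted.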

Read-out in test [7]: Interleukin-8 (IL8), CXCL8 (gene 3576)
Kind of test: BSK_LPS_IL8: BioMAP Diversity Plus: LPS Assay for Interleukin-8 (IL8) Biomarker Activity (AID 2283078). Particulars: primary human HUVEC with PBMC; actives raise or lower the signal. An outline of the steps: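 Endothelial cells and PBMC from human donors are co-cultured, treated with chemicals and LPS, then assayed for IL-8 by ELISA after 24 h. Parallel SRB staining (0.1% SRB after 10% TCA fixation, 560 nm) flags cytotoxicity.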

A short description of test [8]: BSK_LPS_SRB: Viability Assessment in the BioMAP Diversity Plus: LPS Assay (AID 2283079).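 Also: total protein by sulforhodamine B absorbance as a cytotoxicity measure; measured one day after compound addition; fitted in both directions against DMSO so loss or gain of signal counts.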 Particulars: primary human HUVEC with PBMC. An outline of the steps: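 Overt cytotoxicity was gauged by sulforhodamine B total-protein staining in a primary human vascular endothelial and mononuclear cell co-culture 24 h post-dosing. Activity was fitted in both directions relative to DMSO.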

Read-out in test [9]: Interleukin-1 alpha (IL1a), IL1A (gene 3552)
The experiment in a line: BSK_LPS_IL1a: BioMAP Diversity Plus: LPS Assay for Interleukin-1 alpha (IL1a) Biomarker Activity (AID 2283080). Particulars: primary human HUVEC with PBMC; actives raise or lower the signal. An outline of the steps: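 Measured: IL-1 alpha via ELISA at 24 h in LPS-activated human umbilical vein endothelium–PBMC co-culture. Baseline: DMSO, bidirectional fitting.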

Read-out in test [10]: Monocyte Chemoattractant Protein-1 (MCP1), CCL2 (gene 6347)
The experiment in a line: BSK_LPS_MCP1: BioMAP Diversity Plus: LPS Assay for Monocyte Chemoattractant Protein-1 (MCP1) Biomarker Activity (AID 2283081).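 As to AC50: secreted MCP-1 protein quantified by ELISA in culture supernatant.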 The following applies: primary human HUVEC with PBMC; actives raise or lower the signal. The procedure, abridged:
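LPS-stimulated HUVEC/PBMC co-culture; chemical, 24 h; MCP-1 by ELISA; bidirectional fit vs DMSO; cytotoxicity via SRB (0.1% stain, 10% TCA fix, 560 nm) in parallel wells.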

The nature of test [11]: BSK_LPS_PGE2: BioMAP Diversity Plus: LPS Assay for Prostaglandin E2 (PGE2) Biomarker Activity (AID 2283082). Particulars: primary human HUVEC with PBMC; actives raise or lower the signal. An outline of the steps: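 ELISA read-out of PGE2 from human umbilical vein endothelial cells co-cultured with peripheral blood mononuclear cells under LPS, 24 h post-dose. Gain or loss of signal scored relative to DMSO baseline.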

Read-out in test [12]: Macrophage colony-stimulating factor (MCSF), CSF1 (gene 1435)
The experiment in a line: BSK_LPS_MCSF: BioMAP Diversity Plus: LPS Assay for Macrophage colony-stimulating factor (MCSF) Biomarker Activity (AID 2283083). Particulars: primary human HUVEC with PBMC; actives raise or lower the signal. An outline of the steps:
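Compound is added to a human vascular primary co-culture of umbilical vein endothelium and blood mononuclear cells. After 24 h, M-CSF is quantified by ELISA. Signal changes are fitted in both directions against DMSO.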

Read-out in test [13]: Tissue Factor, F3 (gene 2152)
Kind of test: BSK_LPS_TissueFactor: BioMAP Diversity Plus: LPS Assay for Tissue Factor Biomarker Activity (AID 2283084). Particulars: primary human HUVEC with PBMC; actives raise or lower the signal. An outline of the steps:
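In this co-culture system of umbilical vein endothelium with PBMC, stimulated with LPS, cell-surface CD142 is detected by ELISA at 24 h. Endpoint values derive from bidirectional fitting, DMSO serving as baseline.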

Read-out in test [14]: Tumor necrosis factor (Homo sapiens) (UniProt P01375)
The experiment in a line: BSK_LPS_TNFa: BioMAP Diversity Plus: LPS Assay for Tumour Necrosis Factor alpha (TNFa) Biomarker Activity (AID 2283085). The following applies: primary human HUVEC with PBMC; actives raise or lower the signal. An outline of the steps: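 HUVEC/PBMC co-culture, LPS-stimulated; 24 h post-dose; TNFa by ELISA; gain or loss of signal fitted bidirectionally vs DMSO baseline.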

Read-out in test [15]: Vascular cell adhesion molecule 1 (VCAM1), VCAM1 (gene 7412)
Kind of test: BSK_LPS_VCAM1: BioMAP Diversity Plus: LPS Assay for Vascular cell adhesion molecule 1 (VCAM1) Biomarker Activity (AID 2283086). Particulars: primary human HUVEC with PBMC; actives raise or lower the signal. An outline of the steps:
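ELISA read-out of VCAM-1 at 24 h post-dosing in an LPS-driven HUVEC/PBMC primary human co-culture; gain or loss of signal fitted bidirectionally against DMSO baseline. Cytotoxicity tracked in parallel cultures by SRB total-protein staining.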

Read-out in test [16]: CD40, CD40 (gene 958)
Kind of test: BSK_SAg_CD40: BioMAP Diversity Plus: SAg Assay for CD40 Biomarker Activity (AID 2283088). Particulars: primary human HUVEC with PBMC; actives raise or lower the signal. An outline of the steps: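 Fluorescence ELISA read-out of CD40 from umbilical vein endothelium plus peripheral blood mononuclear cells, sampled 24 h after dosing. Values come from bidirectional curve fitting with DMSO as baseline.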

Read-out in the next test: CD69, CD69 (gene 969)
The experiment in a line: BSK_SAg_CD69: BioMAP Diversity Plus: SAg Assay for CD69 Biomarker Activity (AID 2283089).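 As to AC50: cell surface CD69 protein quantified by ELISA with fluorescence detection.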 Particulars: primary human HUVEC with PBMC; actives raise or lower the signal. An outline of the steps: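 ELISA, fluorescence read-out: CD69 on human umbilical vein endothelial cell + PBMC co-culture, 24 h post-dosing. Gain or loss of signal fitted bidirectionally against DMSO baseline.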

Read-out in test [17]: Monocyte Chemoattractant Protein-1 (MCP1), CCL2 (gene 6347)
Kind of test: BSK_SAg_MCP1: BioMAP Diversity Plus: SAg Assay for Monocyte Chemoattractant Protein-1 (MCP1) Biomarker Activity (AID 2283090). The following applies: primary human HUVEC with PBMC; actives raise or lower the signal. The procedure, abridged:
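Values derive from bidirectional fitting of ELISA-measured MCP1 against DMSO controls. Readings were taken 24 h after dosing human vascular endothelial cells co-cultured with peripheral blood mononuclear cells under superantigen stimulation.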

Read-out in test [18]: E-selectin (Homo sapiens) (UniProt P16581)
The experiment in a line: BSK_SAg_Eselectin: BioMAP Diversity Plus: SAg Assay for Eselectin Biomarker Activity (AID 2283091). The following applies: primary human HUVEC with PBMC; actives raise or lower the signal. An outline of the steps: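 Primary human endothelial cells and peripheral blood mononuclear cells were co-cultured and exposed to chemical for 24 hours. E-selectin levels were then quantified by ELISA, with bidirectional curve fitting normalised to DMSO controls.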

Read-out in the next test: CD38, CD38 (gene 952)
The experiment in a line: BSK_SAg_CD38: BioMAP Diversity Plus: SAg Assay for CD38 Biomarker Activity (AID 2283087). The following applies: primary human HUVEC with PBMC; actives raise or lower the signal. The procedure, abridged:
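Measures CD38 on a human endothelial/PBMC co-culture driven by SEB and TSST-1, 24 h after compound exposure, using ELISA with fluorescence detection; DMSO defines baseline for bidirectional curve fitting.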

Active and inactive are the calls of the source. The calls were made as follows: active = hit-call score of the fitted dose curve at least 0.9, where 1 is the maximum; inactive = score below 0.9.

Chain of E-selectin (Homo sapiens) (P16581 whole entry, looked up): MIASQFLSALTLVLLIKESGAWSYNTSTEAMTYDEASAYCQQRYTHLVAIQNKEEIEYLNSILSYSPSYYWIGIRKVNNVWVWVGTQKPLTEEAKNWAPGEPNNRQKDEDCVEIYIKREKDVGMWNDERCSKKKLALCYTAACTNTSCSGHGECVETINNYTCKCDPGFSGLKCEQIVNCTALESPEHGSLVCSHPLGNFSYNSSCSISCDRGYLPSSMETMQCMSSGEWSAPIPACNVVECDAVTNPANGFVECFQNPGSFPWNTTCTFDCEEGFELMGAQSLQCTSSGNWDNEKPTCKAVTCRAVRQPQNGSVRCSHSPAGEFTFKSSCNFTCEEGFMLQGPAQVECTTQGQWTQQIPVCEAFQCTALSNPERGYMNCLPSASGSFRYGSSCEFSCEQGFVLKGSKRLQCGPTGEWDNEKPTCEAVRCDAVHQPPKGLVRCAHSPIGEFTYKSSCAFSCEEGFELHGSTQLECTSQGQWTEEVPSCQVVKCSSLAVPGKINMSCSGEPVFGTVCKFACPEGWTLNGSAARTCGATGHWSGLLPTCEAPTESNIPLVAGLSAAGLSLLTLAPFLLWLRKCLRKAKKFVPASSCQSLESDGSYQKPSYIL
Chain of Tumor necrosis factor (Homo sapiens) (P01375 whole entry, looked up): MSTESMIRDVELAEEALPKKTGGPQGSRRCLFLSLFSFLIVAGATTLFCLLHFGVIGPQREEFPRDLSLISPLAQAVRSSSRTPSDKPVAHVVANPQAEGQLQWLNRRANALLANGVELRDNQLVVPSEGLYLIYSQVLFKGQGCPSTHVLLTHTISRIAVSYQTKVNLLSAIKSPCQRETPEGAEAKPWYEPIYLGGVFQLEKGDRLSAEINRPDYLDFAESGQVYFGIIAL

For the molecule `CC1=CC(C)C(C=O)C(C)C1` (stereo not drawn) (tested in a mixture with another compound), the outcome in test [1] was “inactive”; in test [2], “inactive”; in [3], “inactive”; in [4], “inactive”; with CD40, CD40 (gene 958) [5], “inactive”; in [6], “inactive”. For the same molecule, the result in test [7], in test [8], in test [9], in test [10], in test [11] and in [12] was inactive. Also, the outcome in [13] is “inactive”; in test [14] it was “inactive”; in test [15], “inactive”; with CD40, CD40 (gene 958) [16] it was “inactive”; in the test with CD69, CD69 (gene 969), “inactive”; in [17], “inactive”. In addition, in test [18], the outcome was inactive.
With `c1ccc2c(c1)-c1ccc3ccc4cccc5cc-2c1c3c45`, the result in test [1], in test [3], in [4], in test [6], in test [7] and in test [8] was inactive. For the same molecule, the result in test [9], in test [11], in test [14], in [15], in [17] and in [18] was inactive. Also, the concentration at half-maximal activity (AC50) in test [2] is 238 nM (active); in the test with CD40, CD40 (gene 958) [5], 2760 nM (active); in test [10], 2710 nM (active); in [12], 1380 nM (active); in [13] it was 8.2 nM (active); in the test with CD40, CD40 (gene 958) [16] it was 1980 nM (active). In the test with CD69, CD69 (gene 969), the half-maximal activity concentration (AC50) was 1980 nM (active).
In the case of `CCC(=O)OCC=Cc1ccccc1`, the outcome was “inactive” in [1]; “inactive” in test [2]; “inactive” in test [3]; “inactive” in test [4]; “inactive” in the test with CD40, CD40 (gene 958) [5]; “inactive” in test [6]. The result in test [7], in [8], in test [9], in [10], in [11] and in test [12] was inactive. For the same molecule, the outcome in test [13] is “inactive”; in test [14] it was “inactive”; in [15], “inactive”; with CD38, CD38 (gene 952), “inactive”; in the test with CD40, CD40 (gene 958) [16], “inactive”; in the test with CD69, CD69 (gene 969), “inactive”. The outcome in test [17] and in test [18] was inactive.
